Rows were chosen to be rich in hits. Some 2.8% of all compounds tested hit in one or more screens of this group.
MsrA act – bovine methionine sulfoxide reductase A activation | activation, % at 10.6 µM | purified bovine MsrA, absorbance read-out | 0.3% of 360,000 active; in the data active means activation above about 7.5%;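 further: 0% = vehicle and 100% = reference activator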
MsrA inh – inhibits bovine methionine sulfoxide reductase A. purified bovine MsrA, absorbance read-out. 0.75% of 360,000 active. inhibition, % at 15.5 µM; in the data active means inhibition above about 4.5%;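 further: 0% = vehicle wells with enzyme and 100% = reference inhibitor wells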
KLK7 zymogen act – activators of human kallikrein-7 zymogen. purified proKLK7, EDANS-DABCYL substrate fluorescence; 100% is mature enzyme control, 0% vehicle. activation, % at 7 µM. 0.9% of 370,000 active. P49862;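 active means activation above the mean of all tested compounds plus 3 SD, computed per campaign excluding outliers beyond control limits, cut at about 13% in these data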
Target sequence (P49862 whole entry, looked up): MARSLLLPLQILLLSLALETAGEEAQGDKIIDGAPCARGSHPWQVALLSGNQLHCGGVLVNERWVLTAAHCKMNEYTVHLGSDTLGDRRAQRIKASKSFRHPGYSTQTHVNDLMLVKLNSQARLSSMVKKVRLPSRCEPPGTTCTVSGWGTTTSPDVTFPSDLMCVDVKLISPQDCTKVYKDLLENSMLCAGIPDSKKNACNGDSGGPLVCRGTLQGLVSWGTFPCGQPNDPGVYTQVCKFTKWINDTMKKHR
SMARCA2 act – increases SMARCA2 function in MMTV reporter cells; activation, % at 9.1 µM; AID 652017; 1% of 370,000 active; MG213 cells, MMTV-luciferase reporter, dexamethasone, overnight; in the data active means activation above about 7.8%;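 further: 0% = vehicle wells and 100% = reference activator wells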
SMARCA2 act conf – SMARCA2 activation, confirmation screen; MG213 cells, MMTV-luciferase with dexamethasone, luminescence, overnight; MG213 cells expressing E1A, Rb sequestered; DMSO wells 0%, reference activator 100%; AID 652260; shares compounds with SMARCA2 act; 30% of 3,500 active; activation, % at 9.1 µM;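 active means activation above its plate's cutoff, the mean activation of tested wells plus 3 SD, cut at about 7.9% in these data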
GAL4-VP16 Luc – counter-screen for SMARCA2 activators: GAL4-VP16 luciferase reporter activation | activation, % at 9.1 µM | AID 686939 | 41% of 3,500 active | HEK293 GAL4-VP16 pG5luc reporter, luciferase luminescence; scaled: DMSO wells 0%, SAHA wells 100% | shares compounds with SMARCA2 act;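 active means activation above the solvent-only control well mean plus 3 SD, averaged across control plates, cut at about 5.2% in these data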
* = called active by the depositor; / = no result shown.

SMILES | MsrA act | MsrA inh | KLK7 zymogen act | SMARCA2 act | SMARCA2 act conf | GAL4-VP16 Luc
COc1ccc(Oc2nnnn2-c2ccccc2)cc1 | 0.4 | 0.7 | -0.6 | -1.6 | / | /
CN1N=C(c2ccc(Cl)cc2)CC(c2ccc(Cl)cc2)C1=O (stereo not given) | -7.5 | -0.9 | -1.1 | -0.4 | / | /
Cc1cccc(Nc2nc(N)nc(N)c2N=O)c1 | -6.3 | 3.3 | -0.1 | -0.9 | / | /
CN(C)c1ccc(C2Nc3ccccc3C(=O)N2CCN2CCNC2=O)cc1 (stereo not given) | -2.9 | -0.8 | 1.2 | -4.0 | / | /
CCc1noc2cc(-c3ccccc3)n(C)c(=O)c12 | / | -0.7 | 0.4 | 9.7* | 14.3* | 6.8*
Cc1csc(-c2coc3cc(O)cc(C)c3c2=O)n1 | -7.7 | 0.0 | 0.2 | 9.0* | 15.5* | 7.5*
S=c1[nH]ncc2ccccc12 | 0.1 | 4.0 | 0.1 | 2.3 | / | /
CCS(=O)(=O)c1c([N+](=O)[O-])ncn1C | -4.0 | 0.1 | -0.3 | 15.1* | 12.2* | 1.7
Cn1cnc([N+](=O)[O-])c1Cl | -3.5 | 0.7 | -0.4 | -5.1 | / | /
COCCn1c(SCc2nc3ccccc3s2)nc2ccccc21 | -1.9 | 0.9 | 0.1 | 15.0* | 7.4 | 8.1*
CC(/C=C1\SC(=S)N(NC(=O)c2ccc(O)cc2)C1=O)=C\c1ccccc1 | -3.7 | -0.3 | -0.6 | 9.0* | 0.8 | 1.0
C/C(N)=C(/C#N)C(=O)CSc1ccccc1F | -1.7 | 0.4 | 0.0 | 9.0* | 10.0* | 8.8*
COC(=O)C1=C(C)N(Cc2ccccc2C(F)(F)F)C(=NCc2ccc3c(c2)OCO3)NC1c1ccc(Cl)cc1 (stereo not given) | / | -0.8 | -0.3 | 1.8 | / | /
CC(=O)c1ccc(NC(=O)c2ccn[nH]2)cc1 | -1.1 | -0.6 | -0.1 | 8.2* | 8.0* | 8.0*
O=[N+]([O-])c1cc(Cl)ccc1NCCNS(=O)(=O)c1ccccc1 | -4.5 | -0.6 | 0.7 | 16.2* | -0.6 | 1.0
COc1ccc(-c2coc3cc(O)ccc3c2=O)cc1O | -3.3 | 2.1 | 1.7 | 8.0* | 13.2* | 10.8*
Cc1ccccc1CC(=O)Nc1nnc(-c2cccnc2)s1 | / | / | -0.8 | -1.5 | / | /
CC(=O)OC[C@@H]1CN(Cc2ccccc2)C[C@H](n2cnc3c(N(C)C(C)C)ncnc32)O1 | -0.3 | -0.9 | 0.4 | -0.3 | / | /
COc1ccc(OC)c(/C=N/Nc2nncn2/N=C/c2cc(OC)ccc2OC)c1 | 2.6 | 4.3 | -3.4 | -0.1 | / | /
COc1cc(NC(=O)c2nccnc2N)cc(C(=O)Nc2cccc(C(F)(F)F)c2)c1 | -4.1 | 2.3 | -0.3 | -2.3 | / | /
O=C(CSc1nnc(-c2ccncc2)n1CC1CCCO1)Nc1cccc(O)c1 (stereo not given) | 3.0 | -0.4 | 0.3 | 8.3* | -0.9 | -0.3
CN(C)C(=O)c1cccc(-c2cnc3c(NC=O)cc(-c4ccccc4Cl)cn23)c1 | -3.6 | 0.6 | 2.0 | 9.8* | 19.5* | 3.8
CCN(CC)S(=O)(=O)c1cc(C(=O)OCC(=O)NC2CCCc3ccccc32)ccc1C (stereo not given) | 4.4 | 0.2 | -0.8 | 11.1* | -2.5 | -1.0
CC(c1cc(F)ccc1O)c1c[nH]c2ccccc12 (stereo not given) | / | / | 0.0 | -2.0 | / | /
O=C(NCCc1c[nH]c2ccccc12)OCc1cn(-c2cccc(Cl)c2)nn1 | / | / | -1.1 | -2.3 | / | /
SMILES | MsrA act | MsrA inh | KLK7 zymogen act | SMARCA2 act | SMARCA2 act conf | GAL4-VP16 Luc
CCCCCCCCN1C(=O)[C@@H](CC(=O)NCc2ccc(C)o2)C[C@@]2(C(=O)OC)C1=C[C@H](C1CCCC1)O[C@@H]2C | / | 0.4 | 1.0 | -2.6 | / | /
Cc1cc(NC(=O)c2ccccc2)sc1C | -1.6 | 1.2 | -0.1 | 19.1* | 7.6 | 8.6*
COc1cccc(NC(=O)CN2C(=O)NC3(CCc4ccccc43)C2=O)c1 (stereo not given) | -1.9 | -0.5 | 0.0 | 9.0* | 0.0 | 0.3
Cc1ccc(Nc2nc(N)nc(CC#N)n2)cc1 | -4.0 | 0.5 | 0.2 | 12.1* | 7.6 | 6.6*
Cc1ccc(-c2cc(C(=O)NCc3cnn(C)c3)c3cc(Br)ccc3n2)cc1 | -2.5 | -0.8 | 0.4 | 11.9* | 1.7 | 6.6*
COc1ccc(-c2cc(C(F)(F)F)n3nc(C(=O)NCCN4CCOCC4)cc3n2)cc1 | -2.0 | 2.8 | -11.5 | -2.3 | / | /
CCN(CC)C(=N)/C(C#N)=N/Nc1ccccc1 | 0.9 | 0.8 | -0.1 | 12.9* | 6.7 | 1.3
Cc1ccc(C(=O)NCCN2C(=O)C3C4C=CC(C4)C3C2=O)cc1 (stereo not given) | / | / | 0.8 | 5.6 | / | /
O=C(COc1cccc2cccnc12)Nc1nccs1 | -1.4 | 0.2 | -0.2 | 9.2* | 9.0* | 12.2*
CCc1ccc(NC(=O)CCCn2nc(CC)n3c(cc4occc43)c2=O)cc1 | -1.0 | 0.3 | 0.3 | 9.6* | 2.8 | -0.5
COc1ccc(OC)c(S(=O)(=O)N2CCC(C(=O)NCc3cccs3)CC2)c1 | / | / | 0.0 | -5.5 | / | /
O=C(NCCNc1ccccc1[N+](=O)[O-])c1cc(F)c(F)cc1Cl | -5.7 | 0.6 | -0.4 | 14.2* | 5.5 | 5.3*
Cc1cc2cc(C#N)c(N3CCN(S(C)(=O)=O)CC3)nc2cc1C | -5.5 | -0.5 | 0.9 | 9.1* | 1.7 | 2.1
CC1=C(C(=O)Nc2ccccn2)C(c2ccc(N(C)C)cc2)n2ncnc2N1 (stereo not given) | -3.8 | 1.0 | -0.3 | 8.1* | 1.0 | -0.6
COc1ccc(C2CC2/C(=N/O)c2ccccn2)cc1 (stereo not given) | -1.1 | -1.1 | -0.1 | -0.2 | / | /
CS(=O)(=O)c1cccc(OCCCN2CCC(C(O)(c3ccccc3)c3ccccc3)CC2)c1 | / | -0.6 | 0.8 | -1.2 | / | /
O=C(NCCc1ccc(Cl)cc1)c1ccc2nccnc2c1 | 0.0 | 0.6 | 0.1 | 9.4* | 9.6* | 9.9*
Cc1ccc(N=Nc2[nH]c3ccccc3c2O)cc1 | -2.1 | -1.0 | 1.9 | 9.1* | 13.9* | 4.5
COc1cc2c(cc1OC)[C@@]1(c3ccccc3)CCCC[C@H]1[C@@H]2NC(=O)C(F)(F)F | / | 0.5 | 0.1 | -2.6 | / | /
Nc1[nH]c(N=NC(=O)c2ccccc2)c2ccccc12 | -8.2 | -0.7 | 0.5 | -1.9 | / | /
Oc1ccc(Nc2nc(N3CCCC3)c3ccccc3n2)cc1 | -11.7 | 2.9 | -0.1 | 10.0* | 26.9* | -1.1
Cc1ccc2nc(N3C(=O)C(O)=C(C(=O)c4ccco4)C3c3cccs3)sc2c1 (stereo not given) | -11.2 | 1.5 | -0.2 | 11.6* | 2.0 | 10.3*
CC1=C(C(=O)N(C(C)C)C(C)C)CC(CC(=O)NCCCCc2ccccc2)C(=O)N1Cc1ccc(F)cc1 (stereo not given) | -0.7 | 0.2 | -0.2 | 1.9 | / | /
CCOc1cc(C(=O)N(CC)CC(=O)Nc2c(F)cccc2F)ccc1OCC(=O)N1CCCCC1 | -2.9 | -0.3 | -0.2 | -2.3 | / | /
O=C(Nc1cccc(OC(F)(F)F)c1)C1Cc2c(-c3ccccc3Oc3ccccc3)ccnc2O1 (stereo not given) | 1.9 | 1.1 | -0.3 | -3.2 | / | /
CCOc1ccc2nc(SCC(=O)Nc3ccc4[nH]c(=O)[nH]c4c3)[nH]c2c1 | -6.3 | 0.6 | -0.2 | 1.5 | / | /
